This is part of a sample that, as a whole, favours compounds with a hit. Of some 83,000 tested, about 20% had one in any assay.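 Growth was measured after 48 h exposure to one concentration of compound in 96-well plates. Values under 10 count as active.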 Unmarked numbers belong to inactive results. Calls of active or inactive are those of the source.
Assays:
Assay in all cases: NCI-60 one-dose screen, 48 h (100 = growth as untreated, 0 = no growth, -100 = all killed)
Conditions in all cases: 10 µM unless noted
NCI-H23 lung = system: NCI-H23 lung
NCI-H226 lung = system: NCI-H226 lung
NCI-H322M lung = system: NCI-H322M lung
HOP-62 NSCLC = system: HOP-62 NSCLC
NCI-H460 lung = system: NCI-H460 lung
HOP-92 NSCLC = system: HOP-92 NSCLC
NCI-H522 lung = system: NCI-H522 lung
786-0 renal = system: 786-0 renal
COLO 205 colon = system: COLO 205 colon
A549/ATCC NSCLC = system: A549/ATCC NSCLC

Row | Compound | growth (NCI-H23 lung) | growth (NCI-H226 lung) | growth (NCI-H322M lung) | growth (HOP-62 NSCLC) | growth (NCI-H460 lung) | growth (HOP-92 NSCLC) | growth (NCI-H522 lung) | growth (786-0 renal) | growth (COLO 205 colon) | growth (A549/ATCC NSCLC)
1 | COc1cc(C2CC(=O)Nc3c2c(C)nn3-c2nc3ccccc3[nH]2)c(OC)c(OC)c1OC (stereo not drawn) | 82.6% | 89.7% | 95.2% | 44.3% | 39% | 75.7% | 33.3% | 27.6% | 41.2% | –
2 | Cc1nc2ccccc2n1CC1NC(=O)NC1=O (stereo not drawn) | 102% | 98.4% | 97.7% | 93.3% | 107% | 115% | 94.9% | 101% | 108% | 98.3%
3 | CC(=O)C(C)Cc1cc2c(cc1C)C(C)(C)CCC2(C)C (stereo not drawn) | 95.3% | 99.5% | 97.8% | 82.4% | 107% | 85.7% | 85.3% | 95.2% | 105% | 79.2%
4 | COc1ccc2nc(NNC(=O)c3cnccn3)c3cccn3c2c1 | -24.3% (active) | 14.9% | 8.34% (active) | 7.91% (active) | -2.09% (active) | 29.3% | -2.64% (active) | -12% (active) | -27% (active) | 9.52% (active)
5 | c1cc2ccc3cc2cc1CNCCOCCNCc1ccc2ccc(cc2c1)CNCCOCCNC3 | -52.6% (active) | -29.4% (active) | -10.7% (active) | -10.2% (active) | -9.48% (active) | -31.5% (active) | -61.6% (active) | 43.5% | -53.2% (active) | –
6 | c1ccc2c(c1)nc(CN1CCOCC1)n1cc(N3CCCC3)nc21 | 94% | 93.6% | 103% | 87.5% | 117% | -2.06% (active) | 106% | 91.8% | 103% | –
7 | COC(=O)/C=C1\S/C(=N\NS(=O)(=O)c2ccc(C)cc2)N(c2ccccc2)C1=O | 102% | 97.8% | 99.6% | 99.4% | 104% | 91.4% | 91.9% | 108% | 121% | –
8 | NC(N)=NN=C(c1ccccc1)c1ccccc1 | 17.8% | 51.4% | 45.5% | 28.6% | 14.4% | 60.7% | 28.2% | 26.2% | -0.806% (active) | –
9 | Cn1cc(-c2csc(-c3cccc(F)c3)n2)c2cccnc21 | -62.7% [100 µM] (active) | -14.4% [100 µM] (active) | -22% [100 µM] (active) | -69.2% [100 µM] (active) | -59.6% [100 µM] (active) | -59.6% [100 µM] (active) | -27.6% [100 µM] (active) | -81.6% [100 µM] (active) | -66.5% [100 µM] (active) | 1% [100 µM] (active)
10 | COc1ccc(NC(=O)CSc2nnc(-c3cc(-c4ccc(S(N)(=O)=O)cc4)nc4ccccc34)n2-c2ccccc2)cc1 | 102% | 77.5% | 93.8% | 85.7% | 91% | 62.2% | 78% | 88.4% | 95.5% | 90.9%
11 | NC(N)=Nc1nc2ccccc2n2c1nc1ccccc12 | 36.3% | 56.7% | 43.7% | 40.4% | 8.12% (active) | 56.6% | 16.1% | 33.5% | 30.3% | –
12 | Cc1cc(NCc2cc(Nc3ccnc4cc(Cl)ccc34)ccc2F)nc(N2CCN(c3ccccc3)CC2)n1 | 62.8% | 55.4% | 74.1% | 62% | 44.9% | 20.6% | 45.6% | 64.8% | 13.6% | 50.6%
13 | COc1ccc(N=C(c2ccccc2)C2C(=O)c3ccccc3C2=O)cc1 | 99.4% | 96.8% | 105% | 97% | 96.4% | -11.2% (active) | 67% | 97.3% | – | –
14 | COc1ccc(-c2nc3c(N)c(CO)c(C)nc3o2)cc1 | 86.6% | 41.2% | 92.5% | 90.3% | 108% | 116% | 91.6% | 95.5% | – | –
15 | CCN(CC)CCN1C(=O)c2c(c(C)c3c(oc4cc(O)ccc43)c2C)C1=O | 92.7% | 29.2% | 89.1% | 93.1% | -69% (active) | 72.1% | -37.1% (active) | -80.9% (active) | 12.8% | –
16 | NC(=S)N/N=C/Cc1ccccc1 | 99.6% | 103% | 105% | 104% | 110% | 109% | 100% | 106% | 97.2% | 90.6%
17 | Cn1cc2c(c1)-c1nc(Nc3ccccc3)ncc1CC2 | 38.3% | 51.7% | 52.9% | 69.2% | 42.5% | 70.6% | 84.9% | 87.2% | 76.7% | –
18 | COc1nc2c(c(=O)n1C)CN(c1ccccc1)C(=O)CN2C | 56.9% [100 µM] | 52.3% [100 µM] | 62.1% [100 µM] | 63.6% [100 µM] | 59.4% [100 µM] | 56.9% [100 µM] | 67% [100 µM] | 55.2% [100 µM] | 68.8% [100 µM] | 55.7% [100 µM]
19 | COc1ccc(-c2[nH]c(=S)n(C(CC3(C)NCC(=O)N3n3c(-c4ccccc4)cc(C)nc3=S)c3ccc(OC)cc3)c(=O)c2Br)cc1 (stereo not drawn) | 70.8% | 57.1% | 82.2% | 66.9% | 73.1% | 38.5% | 42.4% | 83.3% | 74.9% | –
20 | O=C(NC(CSSCC(NC(=O)c1ccccc1)C(=O)O)C(=O)O)c1ccccc1 (stereo not drawn) | 101% | 98.7% | 103% | 95.6% | 107% | 88.3% | 92.4% | 105% | 114% | 104%
21 | Cc1ccc(C(=O)COc2cccc(/C=C3\Oc4ccccc4C3=O)c2)cc1 | 90.5% | 80.9% | 101% | 97.1% | 119% | 89.8% | 78.2% | 97.6% | 115% | –
22 | Cc1ccc(N2CCN(C(=S)c3cccs3)CC2)cc1 | 104% | 94.9% | 107% | 105% | – | 74.8% | 82.6% | 90.3% | 112% | 92.5%
23 | CC1(C)OC2C(CO[Si](C)(C)C(C)(C)C)OC(n3c(I)c(C#C[Si](C)(C)C)c(=O)[nH]c3=O)C2O1 (stereo not drawn) | 76.9% | 103% | 106% | 99.1% | – | 98.8% | 90% | 93.9% | 111% | 94.9%
24 | COc1cc(C2CC(=O)Nc3c2c(C)nn3-c2nc3ccccc3[nH]2)c(OC)c2c1OCO2 (stereo not drawn) | 86.9% | 84.8% | 86.9% | 75.8% | – | 85% | 71.2% | 78.6% | 91.9% | 52.4%
25 | C[C@@H]1N=C(c2ccc3ccccc3n2)Nc2nc3ccccn3c2C1=O | 86.3% | 94.4% | 97.3% | 75.1% | – | 97.2% | 102% | 98.3% | – | 105%
26 | CC/C=C\C[C@H](O)C/C=C1/C(=O)C=C[C@@H]1C/C=C\CCCC(=O)OC | -7.41% (active) | -34.5% (active) | 29.3% | -32% (active) | – | -20.5% (active) | -69.6% (active) | -49.6% (active) | -52.1% (active) | -21.4% (active)
27 | c1ccc(Nc2nc(-c3ccccn3)cs2)nc1 | 19.1% | -9.64% (active) | 27.1% | 16.4% | – | 63.6% | 26.3% | -2.41% (active) | 11.5% | 11.2%
28 | COc1cccc(-c2nn(-c3ccccc3)cc2-c2ccnc(NCCCNC(=O)c3ccc(F)cc3)c2)c1 | 53.1% | 60.1% | 80.8% | 35.6% | – | 57.4% | 51.8% | 38.2% | 31.7% | 30.5%

Reference: PubChem BioAssay (NCI)
